The source of these data is the OligoGym collection.
Note: reference of the scale not given here.

The first experiment deals with CLDN23. Kind of experiment: pooled miR-30 sensor sort-seq; sequence = guide strand. The following applies: shRNA.
The sequence TTGAGCAGGAGCCCGCAGGGCG yielded a sensor-assay potency score (higher = more potent) of -1.37. Regarding TCGCTGTAGTACTTGATGGCGG, the sensor-assay potency score (higher = more potent) is -1.12. Consider TACAACTCCACGTCCACTGGCT, for which the sensor-assay potency score (higher = more potent) worked out at 0.00465. Same read-out and setting: the same measure for TTGGGCTCGTCCTGCCAGCAGC: -1.78.

The sequence TTGGATGGTGCTGACGCTGCTG displayed a sensor-assay potency score (higher = more potent) of -0.0148. Take TGTAGCTGACCTGCACCGTGAC: the sensor-assay potency score (higher = more potent) was -0.702. The same measure, in the same setting: the same measure for TAGTACTTGATGGCGGGCGCCA: -1.32; for TGGATGGTGCTGACGCTGCTGC: -1.17. On the same count and under the same terms, the same measure for TTGGTGTAGGCCTTGGGCCGCG: -1.14; for AAGTTGGGCTCGTCCTGCCAGC: -1.5; for TGGCCGTCGCTGTAGTACTTGA: -1.77. Same read-out and setting: the same measure for ATGGTGCTGACGCTGCTGCGGC: -1.77.

A further experiment addresses CLDN6. The description is as above. Particulars: shRNA.
Turning to ACAAAGACAATCCCAGAGGTGA, the sensor-assay potency score (higher = more potent) was -0.71.

Sequence TTCTCCTCCACACAGGTGGTAC displayed a sensor-assay potency score (higher = more potent) of -1.81. For ATTAGCGTCAGGACCCCTGAGA, the sensor-assay potency score (higher = more potent) is -0.855.

In the case of TCCACACAGGTGGTACACTTGG, the sensor-assay potency score (higher = more potent) is -1.58. For the sequence TAGCGGGCCATGTAATGGCTGG, the sensor-assay potency score (higher = more potent) was -1.06. In turn, AATCCCAGAGGTGAGCACCAGG yielded a sensor-assay potency score (higher = more potent) of -1.46. ATGACAAAGACAATCCCAGAGG displayed a sensor-assay potency score (higher = more potent) of -1.76.

In the case of TAGACCAGCAAGCCGAACAGGG, the sensor-assay potency score (higher = more potent) is -0.8. Still for that read-out and setting: the same measure for TTTGATAAAAATGTGAGTGTAA: 0.357; for TAGAAGTCCCGGATGATGGCAT: 0.0775. In turn, TTGGGCCTCAGCCACCAGGGGG returned a sensor-assay potency score (higher = more potent) of -1.51. TTTGTTAACAGATCATTTGTTT: the sensor-assay potency score (higher = more potent) is 0.0812.
